The campaign covered roughly 310,000 compounds. About 2,200 (0.71%) showed an effect of 50% or more. The effect is printed as a negative number. For the sample, strong results were picked, then their nearest neighbours and some compounds at random.

For the experiment, the target named is human ether-à-go-go-related gene (hERG) potassium channel (human, UniProt Q12809). Kind of experiment: primary screen, population patch clamp on CHO cells stably expressing hERG; higher = less effect of the substance.
Chain of human ether-à-go-go-related gene (hERG) potassium channel (Q12809 whole entry, looked up): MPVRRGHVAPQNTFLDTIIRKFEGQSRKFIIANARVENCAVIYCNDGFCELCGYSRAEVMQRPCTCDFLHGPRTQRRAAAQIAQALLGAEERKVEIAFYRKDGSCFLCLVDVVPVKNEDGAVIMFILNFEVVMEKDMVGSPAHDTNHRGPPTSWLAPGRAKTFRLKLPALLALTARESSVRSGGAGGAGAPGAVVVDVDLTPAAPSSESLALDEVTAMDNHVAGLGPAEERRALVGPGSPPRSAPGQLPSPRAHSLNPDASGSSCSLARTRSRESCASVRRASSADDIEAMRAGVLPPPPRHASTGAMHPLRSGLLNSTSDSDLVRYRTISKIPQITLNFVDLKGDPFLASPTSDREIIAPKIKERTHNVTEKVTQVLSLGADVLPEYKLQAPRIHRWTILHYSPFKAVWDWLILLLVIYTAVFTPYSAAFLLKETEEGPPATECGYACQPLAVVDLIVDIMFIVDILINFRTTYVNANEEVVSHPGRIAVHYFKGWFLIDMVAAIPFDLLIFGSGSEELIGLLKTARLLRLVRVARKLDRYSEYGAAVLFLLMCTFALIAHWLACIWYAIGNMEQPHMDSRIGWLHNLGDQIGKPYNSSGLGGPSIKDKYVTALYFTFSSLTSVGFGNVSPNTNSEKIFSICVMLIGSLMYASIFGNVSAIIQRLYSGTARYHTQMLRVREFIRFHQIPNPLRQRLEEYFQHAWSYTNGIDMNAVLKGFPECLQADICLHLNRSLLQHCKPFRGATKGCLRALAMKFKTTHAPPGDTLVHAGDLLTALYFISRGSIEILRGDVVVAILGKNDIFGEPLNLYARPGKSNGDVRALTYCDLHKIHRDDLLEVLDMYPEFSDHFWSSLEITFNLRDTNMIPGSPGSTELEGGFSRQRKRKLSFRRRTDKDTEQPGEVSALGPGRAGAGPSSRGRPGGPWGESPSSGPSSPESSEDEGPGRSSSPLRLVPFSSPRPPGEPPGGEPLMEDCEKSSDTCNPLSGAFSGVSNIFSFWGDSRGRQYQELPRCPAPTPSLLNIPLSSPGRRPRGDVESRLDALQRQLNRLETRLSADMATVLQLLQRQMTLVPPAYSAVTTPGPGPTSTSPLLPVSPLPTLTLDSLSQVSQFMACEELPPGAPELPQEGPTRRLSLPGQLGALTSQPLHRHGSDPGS
With `Cc1cccc2cc(CN(Cc3cccs3)Cc3nnnn3Cc3ccccc3)c(=O)[nH]c12`, the “hERG current change (%, negative = inhibition) at 1uM” value was determined as -3.15%.

In the case of `CCOC(=O)C1(Cc2cccc(OC)c2)CCN(CCO)CC1`, the “hERG current change (%, negative = inhibition) at 1uM” value amounted to 2.3%.

In the case of `O=C(CNC(=S)N(CCCN1CCOCC1)Cc1cccs1)NCCCN1CCOCC1`, the “hERG current change (%, negative = inhibition) at 1uM” value is 16.3%.

Regarding `CCOC(=O)c1ccc(NC(=S)N(CCN2CCCCCC2)Cc2cccs2)cc1`, the “hERG current change (%, negative = inhibition) at 1uM” value came to 8.82%.

Turning to `O=C(CCCc1ccccc1)NCc1ccc2c(c1)OCO2`, the “hERG current change (%, negative = inhibition) at 1uM” value is 8.58%.

With `O=C1C2=C(SCCS2)C(=O)N1c1ccccc1`, the “hERG current change (%, negative = inhibition) at 1uM” value is given as 20.6%.

As to `CCC(NS(=O)(=O)c1cccs1)c1ccc(C)cc1` (stereo not drawn), the “hERG current change (%, negative = inhibition) at 1uM” value worked out at 8.69%.

With `COc1cccc(-c2nc3n(n2)C(c2ccc4c(c2)OCO4)C(C(N)=O)=C(C)N3)c1` (stereo not drawn), the “hERG current change (%, negative = inhibition) at 1uM” value was determined as 6.43%.

`CCOC(=O)Cn1nc(C)c(NC(=O)COc2ccc(OC)cc2)c1C`: the “hERG current change (%, negative = inhibition) at 1uM” value was determined as 4.48%.

Turning to `Cn1cc(CN2CCC(n3nccc3NC(=O)c3ccccc3Cl)CC2)cn1`, the “hERG current change (%, negative = inhibition) at 1uM” value was -4.32%.

Consider `Cc1occc1-c1nnc(SCC(=O)Nc2ccccc2)n1CCc1ccccc1`, for which the “hERG current change (%, negative = inhibition) at 1uM” value is -20.1%.

With `OCCC1CN(Cc2nc(-c3ccc(F)cc3)cs2)CCN1CCc1ccccc1` (stereo not drawn), the “hERG current change (%, negative = inhibition) at 1uM” value was -69.3%.

Consider `COc1cccc(C(=O)C2CCCN(Cc3cccn3-c3cccnc3)C2)c1` (stereo not drawn), for which the “hERG current change (%, negative = inhibition) at 1uM” value is -6.89%.

Take `CCN1CCc2c(sc(NC(=O)c3ccc(C(=O)c4ccccc4)cc3)c2C(N)=O)C1.Cl`: the “hERG current change (%, negative = inhibition) at 1uM” value was -7.72%.

Regarding `O=C(NCc1cccnc1)C12CC3CC(CC(Cl)(C3)C1)C2`, the “hERG current change (%, negative = inhibition) at 1uM” value is listed as 19%.

`CCOC(=O)C1(Cc2ccc(Cl)cc2)CCN(C(C)Cc2ccc(O)c(OC)c2)CC1` (stereo not drawn): the “hERG current change (%, negative = inhibition) at 1uM” value amounted to -7.39%.

`CCN1CCN(C(=O)COc2ccc(S(=O)(=O)Nc3ccc(Cl)cc3)cc2)CC1`: the “hERG current change (%, negative = inhibition) at 1uM” value turned out to be 12.1%.

Turning to `O=C(CCn1c(=O)sc2ccccc21)Nc1ccon1`, the “hERG current change (%, negative = inhibition) at 1uM” value is given as 4.85%.

For the compound `CC(=O)c1ccc(S(=O)(=O)N2CCCC(N(C)CCc3ccccn3)C2)cc1` (stereo not drawn), the “hERG current change (%, negative = inhibition) at 1uM” value is -44.4%.

As for `OCCC1CN(C2CCN(c3ccccc3)CC2)CCN1Cc1ccc(F)c(F)c1` (stereo not drawn), the “hERG current change (%, negative = inhibition) at 1uM” value was -71.1%.

Take `O=C(NC1CC2CCCC(C1)N2Cc1cccs1)c1ccc([N+](=O)[O-])cc1` (stereo not drawn): the “hERG current change (%, negative = inhibition) at 1uM” value is recorded as -78.6%.

Turning to `CCOc1ccc(C2NC(=O)c3n[nH]c(C)c32)cc1` (stereo not drawn), the “hERG current change (%, negative = inhibition) at 1uM” value is on record as 9.09%.

Take `Cc1nc2sc(C(c3cccs3)N3CCN(c4ccccc4)CC3)c(O)n2n1` (stereo not drawn): the “hERG current change (%, negative = inhibition) at 1uM” value was 5.92%.

For `CCn1ccc(C(=O)NC2CCCC2)n1`, the “hERG current change (%, negative = inhibition) at 1uM” value worked out at 8.64%.

For the compound `COc1cc(NC(=O)CSc2nccc(C)n2)c(C(=O)O)cc1OC`, the “hERG current change (%, negative = inhibition) at 1uM” value came to -7.07%.

With `Cc1ncc(S(=O)(=O)c2ccccc2)c(-c2ccccc2Cl)n1`, the “hERG current change (%, negative = inhibition) at 1uM” value is on record as 2.7%.

With `Cc1cc(C)nc(/N=C2\NC(=O)CC3C(=O)NCCN23)n1` (stereo not drawn), the “hERG current change (%, negative = inhibition) at 1uM” value came out at 13.1%.

In the case of `O=C(Nc1nnc(-c2cccnc2)o1)c1cccc(Cl)c1`, the “hERG current change (%, negative = inhibition) at 1uM” value is given as 3.43%.

For `O=S(=O)(NCC(c1cccnc1)N1CCN(Cc2ccccc2)CC1)c1ccc(Cl)cc1` (stereo not drawn), the “hERG current change (%, negative = inhibition) at 1uM” value is listed as -60.6%.

On to `COc1ccccc1NC(=S)NC1CCCC1`, for which the “hERG current change (%, negative = inhibition) at 1uM” value was 14.8%.

On to `OCCC1CN(Cc2cccn2-c2ncccn2)CCN1C1CCCC1` (stereo not drawn), for which the “hERG current change (%, negative = inhibition) at 1uM” value is reported as 0.978%.

For `CCN(CC)S(=O)(=O)c1cccc(NC(=O)c2ccc(C#N)cc2)c1`, the “hERG current change (%, negative = inhibition) at 1uM” value was 3.29%.

Take `CCOc1cc(C(=O)NCCc2ccc(S(N)(=O)=O)cc2)cc(OCC)c1OCC`: the “hERG current change (%, negative = inhibition) at 1uM” value is listed as 3.65%.

As to `O=C(c1cncc(Br)c1)N1CCN(c2ccc([N+](=O)[O-])cc2)CC1`, the “hERG current change (%, negative = inhibition) at 1uM” value was -62.2%.

Consider `O=C(COC(=O)/C=C/c1ccccc1F)Nc1nnc(-c2ccccc2)o1`, for which the “hERG current change (%, negative = inhibition) at 1uM” value was determined as 7.16%.

With `OCCC1CN(Cc2nc(-c3ccccc3)cs2)CCN1Cc1ccc(F)cc1` (stereo not drawn), the “hERG current change (%, negative = inhibition) at 1uM” value came out at -47.1%.

Consider `CCOc1ccc(CN2CCCC(C(=O)c3ccccc3OC)C2)cc1` (stereo not drawn), for which the “hERG current change (%, negative = inhibition) at 1uM” value is -74.1%.

Take `CC(Oc1ccc2ccc(=O)oc2c1)C(=O)NC1CCN(Cc2ccccc2)CC1` (stereo not drawn): the “hERG current change (%, negative = inhibition) at 1uM” value turned out to be -38.3%.

Turning to `Cc1ccccc1CSc1ccc2nnc(-c3ccccn3)n2n1`, the “hERG current change (%, negative = inhibition) at 1uM” value is given as -50.9%.

`CCCCc1ccc(NC(=S)NN2CCOCC2)cc1`: the “hERG current change (%, negative = inhibition) at 1uM” value came to 12.1%.

Consider `Cc1ccccc1OCCN1CCC(Cc2ccccc2)CC1.O=C(O)C(=O)O`, for which the “hERG current change (%, negative = inhibition) at 1uM” value is given as -10%.

Turning to `COc1ccc(C(=O)N2CCN(CCCc3ccccc3)CC2)cc1OC.O=C(O)C(=O)O`, the “hERG current change (%, negative = inhibition) at 1uM” value is -61.8%.

In the case of `O=S(=O)(NC1CCCCCCC1)c1ccc(F)cc1`, the “hERG current change (%, negative = inhibition) at 1uM” value was determined as 12.2%.

As to `CCOC(=O)C1CCN(C(=O)Nc2ccc3snnc3c2)CC1`, the “hERG current change (%, negative = inhibition) at 1uM” value is recorded as 3.17%.

As for `CC(C)N(C)C1CCN(C(=O)Nc2ccc(Cl)c(Cl)c2)CC1`, the “hERG current change (%, negative = inhibition) at 1uM” value was found to be -19.5%.

Source of the values: publication PMC4336329 (PLoS ONE, 2015).
